Several values for one entry are separate records, joined by “and”; a condition that tells them apart may be missing. Equal values may be shown once. Inconclusive results are not listed. Where a call stands in place of a potency, no number is given. Where a structure was tested more than once in an assay, its records may differ in their call. Activity calls are given as the source filed them. Calls come from the whole dose curve.
Assays:
[1] = target: Acetylcholinesterase (Homo sapiens) (UniProt P22303); experiment: Acetylcholinesterase (AChE) small molecule antagonists: colormetric cell-based qHTS assay (AID 1347395); note: nearly all actives have a fitted effect of over 30% in size; note: potency is the fitted concentration of half-maximal effect
In short: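 Colorimetric read-out: DTNB detects thiocholine released when cellular AChE in SH-SY5Y cells hydrolyses acetylthiocholine. Cells attached overnight, received compound for 30 min at 37 C, then substrate mix for 90 min at 37 C.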

[2] = target: Acetylcholinesterase (Homo sapiens) (UniProt P22303); experiment: Acetylcholinesterase (AChE) small molecule antagonists: enzyme-based qHTS assay (AID 1347397); conditions: Potency: AChE enzyme activity inhibition; outcome: AChE enzyme activity inhibition; note: nearly all actives have a fitted effect of over 55% in size
In short: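 Recombinant human AChE, dispensed at 50 mU/mL, was preincubated with Tox21 10K compounds or DMSO vehicle for 30 min at room temperature. DTNB plus acetylthiocholine was then added, and thiocholine was measured colorimetrically after a further 10 min.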

[3] = target: Acetylcholinesterase (Homo sapiens) (UniProt P22303); experiment: Acetylcholinesterase (AChE) small molecule antagonists: fluorescence cell-based qHTS assay (AID 1347398); conditions: Potency: AChE activity; outcome: AChE activity; note: nearly all actives have a fitted effect of over 50% in size
In short: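 Human SH-SY5Y cells were plated overnight at 37 C, exposed to compound for 30 min at 37 C, 5% CO2, then given acetylthiocholine plus Thiolite Green for 40 min at room temperature; thiocholine fluorescence (Ex/Em 490/520 nm) reports endogenous AChE activity.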

[4] = target: Acetylcholinesterase (Homo sapiens) (UniProt P22303); experiment: Acetylcholinesterase (AChE) small molecule antagonists: enzyme-based qHTS assay with human liver microsomes (AID 1347399); conditions: Potency: qHTS inhibition; outcome: qHTS inhibition; note: nearly all actives have a fitted effect of over 60% in size
In short: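 Recombinant human AChE (50 mU/mL in the enzyme mix) and human liver microsomes (0.25 mg/mL final) were preincubated with compound and NADPH (0.25 mg/mL final) for 30 min at 37 C. Acetylthiocholine/DTNB was then added; thiocholine was read colorimetrically after 10 min at room temperature.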

Sequence of Acetylcholinesterase (Homo sapiens) (P22303 whole entry, looked up): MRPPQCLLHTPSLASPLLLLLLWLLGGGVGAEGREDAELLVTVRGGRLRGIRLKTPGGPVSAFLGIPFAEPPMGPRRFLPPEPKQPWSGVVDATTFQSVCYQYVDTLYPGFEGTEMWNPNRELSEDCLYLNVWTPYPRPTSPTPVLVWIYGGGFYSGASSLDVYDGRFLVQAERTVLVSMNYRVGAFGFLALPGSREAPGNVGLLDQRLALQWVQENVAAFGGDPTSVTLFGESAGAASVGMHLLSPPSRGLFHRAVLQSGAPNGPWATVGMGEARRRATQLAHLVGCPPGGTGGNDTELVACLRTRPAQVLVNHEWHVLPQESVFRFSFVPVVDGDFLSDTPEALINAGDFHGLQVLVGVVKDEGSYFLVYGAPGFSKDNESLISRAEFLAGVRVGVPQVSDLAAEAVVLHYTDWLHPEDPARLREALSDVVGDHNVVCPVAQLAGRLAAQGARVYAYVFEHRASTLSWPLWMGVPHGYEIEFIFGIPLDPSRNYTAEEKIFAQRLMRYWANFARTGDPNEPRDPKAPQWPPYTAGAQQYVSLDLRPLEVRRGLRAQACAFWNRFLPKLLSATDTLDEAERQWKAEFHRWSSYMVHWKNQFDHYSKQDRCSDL

Row | SMILES | Potency [1] | Potency [2] | Potency [3] | Potency [4] | activity, negative = inhibition [1] | activity change, negative = inhibition [2] | activity change, negative = inhibition [3] | activity change, negative = inhibition [4]
1 | Cc1ccc(C(=O)c2ccccc2)cc1 | inactive | inactive | inactive | inactive |  |  |  | 
2 | O=c1cc(-c2ccccc2)oc2cc(O)cc(O)c12 | inactive | inactive | inactive | inactive |  |  |  | 
3 | COc1ccc(C2CNC(=O)C2)cc1OC1CCCC1 (stereo not given) | inactive | inactive | inactive | inactive |  |  |  | 
4 | C[C@](N)(Cc1ccc(O)cc1)C(=O)O |  |  |  |  | -0.0506% [at 10.5 µM] (inactive) | 0.139% [at 10.5 µM] (inactive) | 3.21% [at 10.5 µM] (inactive) | -2.1% [at 10.5 µM] (inactive)
5 | C1CCCC1 | inactive | inactive | inactive | inactive |  |  |  | 
6 | Cc1cc(C)c(C)c(O)c1 | inactive | inactive | inactive | inactive |  |  |  | 
7 | c1ccc(-c2ccccn2)nc1 | inactive | inactive | inactive | inactive |  |  |  | 
8 | CC(C)=NNC(N)=S | inactive | inactive | inactive | inactive |  |  |  | 
9 | O=C(C(=O)c1ccc(Br)cc1)c1ccc(Br)cc1 |  |  |  |  | 1.28% [at 23.6 µM] (inactive) | 1.82% [at 23.6 µM] (inactive) | -2.19% [at 23.8 µM] (inactive) | -3.65% [at 23.6 µM] (inactive)
10 | NNC(=O)OCc1ccccc1 | inactive | inactive | inactive | inactive |  |  |  | 
11 | CC(=O)OCCC(C)C | inactive | inactive | inactive | inactive |  |  |  | 
12 | C#CC1(O)CC[C@H]2[C@@H]3CCC4=CCCC[C@@H]4[C@H]3CC[C@@]21C (stereo not given in full) | inactive | inactive | inactive | inactive |  |  |  | 
13 | C[C@H]1C[C@@H]2[C@H]([C@@H](O)C[C@@]3(C)[C@H]2CC[C@]3(O)C(=O)CO)[C@@]2(C)C=CC(=O)C=C12 | inactive | inactive | inactive | inactive |  |  |  | 
14 | CCC(=O)c1cccc(Cl)c1 | inactive | inactive | inactive | inactive |  |  |  | 
15 | CC(=O)OCC(=O)[C@@]1(O)CC[C@H]2[C@@H]3CCC4=CC(=O)CC[C@]4(C)[C@H]3C(=O)C[C@@]21C | inactive | inactive | inactive | inactive |  |  |  | 
16 | CC1CCCC(=O)C1=O (stereo not given) | inactive | inactive | inactive | inactive |  |  |  | 
17 | CCCCC/C=C/C=C/C=O | inactive | inactive | inactive | inactive |  |  |  | 
18 | c1ccc(OCCOc2ccccc2)cc1 | inactive | inactive | inactive | inactive |  |  |  | 
19 | C1CCCNCC1 | inactive | inactive | inactive | inactive |  |  |  | 
20 | Nc1nc2ccccc2[nH]1 | inactive | inactive | inactive | inactive |  |  |  | 

Row | SMILES | Potency [1] | Potency [2] | Potency [3] | Potency [4] | activity, negative = inhibition [1] | activity change, negative = inhibition [2] | activity change, negative = inhibition [3] | activity change, negative = inhibition [4]
21 | CC(=O)CC(=O)Nc1ccc(S(=O)(=O)O)cc1 | inactive | inactive | inactive | inactive |  |  |  | 
22 | c1cc(N(CC2CO2)CC2CO2)ccc1Cc1ccc(N(CC2CO2)CC2CO2)cc1 (stereo not given) | inactive | inactive | inactive | inactive |  |  |  | 
23 | C/C(CC(C)C)=N\O | inactive | inactive | inactive | inactive |  |  |  | 
24 | CCCNC(C)C(=O)Nc1c(C)csc1C(=O)OC (stereo not given) | inactive | inactive | inactive | inactive |  |  |  | 
25 | O=C(c1ccc(O)cc1)c1ccc(O)cc1O | inactive | inactive | inactive | inactive |  |  |  | 
26 | CC(C)(C)[C@@H](O)[C@@H](Cc1ccc(Cl)cc1)n1cncn1 | inactive and 71 µM (active) | inactive | inactive | inactive |  |  |  | 
27 | C=CC(=O)OCCC(=O)O | 82.3 µM (active) and inactive | inactive | inactive | inactive |  |  |  | 
28 | O=C1OC(=O)c2cccc3cccc1c23 | inactive | inactive | inactive | inactive |  |  |  | 
29 | C=C(C)C(=O)OCCCCCCCCCCCCC | inactive | inactive | inactive | inactive |  |  |  | 
30 | O=C(c1ccc2c(c1)C(=O)OC2=O)c1ccc2c(c1)C(=O)OC2=O | inactive | inactive | inactive | inactive |  |  |  | 
31 | CC(=O)/C=C/C1C(C)=CCC(C)C1(C)C (stereo not given) | inactive | inactive | inactive | inactive |  |  |  | 
32 | O=c1[nH]cnc2c1ncn2[C@H]1CC[C@@H](CO)O1 | inactive | inactive | inactive | inactive |  |  |  | 
33 | COC(=O)c1cccnc1 | inactive | inactive | inactive | inactive |  |  |  | 
34 | CCN(O)CC | inactive | inactive | inactive | inactive |  |  |  | 
35 | CC(C)c1cccc(C(C)C)c1N1C(=O)c2ccc(O)cc2C1=O | inactive | inactive | inactive | inactive |  |  |  | 
36 | Cc1cc(CCCOc2c(C)cc(-c3noc(C(F)(F)F)n3)cc2C)on1 | inactive | inactive | inactive | inactive |  |  |  | 
37 | CO/N=C(/C(=O)N[C@@H]1C(=O)N2C(C(=O)[O-])=C(C[n+]3ccn4ncccc43)CS[C@H]12)c1nsc(N)n1 | inactive | inactive | inactive | inactive |  |  |  | 
38 | CC(=O)Oc1ccc(C)cc1 | inactive | inactive | inactive | inactive |  |  |  | 
39 | CC(Cl)COP(=O)(OCC(C)Cl)OCC(C)Cl (stereo not given) | inactive | inactive | inactive | inactive |  |  |  | 
40 | C/C=C/c1ccc(OC)c(OC)c1 | inactive | inactive | inactive | inactive |  |  |  | 

Row | SMILES | Potency [1] | Potency [2] | Potency [3] | Potency [4] | activity, negative = inhibition [1] | activity change, negative = inhibition [2] | activity change, negative = inhibition [3] | activity change, negative = inhibition [4]
41 | CCOC(=O)/C=C/C(=O)O | inactive | inactive | inactive | inactive |  |  |  | 
42 | O=C1CC2CC1C1CCCC21 (stereo not given) | inactive | inactive | inactive | inactive |  |  |  | 
43 | CCOC(=O)c1ccc(OCCN2C[C@H](O)[C@@H](O)[C@H](O)[C@H]2CO)cc1 | inactive | inactive | inactive | inactive |  |  |  | 
44 | O=C(O)CC(C(=O)O)C(CC(=O)O)C(=O)O (stereo not given) | inactive | inactive | inactive | inactive |  |  |  | 
45 | COC(Cc1ccccc1)OC | inactive | inactive | inactive | inactive |  |  |  | 
46 | CN1C[C@@H]2C[C@H]1CN2c1cc2c(cc1F)c(=O)c(C(=O)O)cn2C1CC1 |  |  |  |  | 1.26% [at 23.6 µM] (inactive) | -0.543% [at 23.6 µM] (inactive) | 1.64% [at 23.8 µM] (inactive) | 0.0665% [at 23.6 µM] (inactive)
47 | Clc1cc(Cl)c(Cl)c(Cl)c1Cl | inactive | inactive | inactive | inactive |  |  |  | 
48 | CNCCCCOc1ccccc1Cc1ccccc1 | inactive | inactive | inactive | inactive |  |  |  | 
49 | CCC(=O)CC(C)CC (stereo not given) |  |  |  |  | -0.199% [at 0.435 µM] (inactive) | 1.36% [at 0.435 µM] (inactive) | 1.06% [at 0.439 µM] (inactive) | 0% [at 0.435 µM] (inactive)
50 | O=C(CO)[C@@H](O)[C@H](O)[C@H](O)CO | inactive | inactive | inactive | inactive |  |  |  | 
51 | O=c1[nH]c2ccccc2n1CCCN1CCN(C(c2ccccc2)c2ccccc2)CC1 | inactive | inactive | inactive | inactive |  |  |  | 
52 | Cc1cc(O)c(C(C)C)cc1Cl | inactive | inactive | inactive | inactive |  |  |  | 
53 | CN(c1nccc(=O)[nH]1)C1CCN(c2nc3ccccc3n2Cc2ccc(F)cc2)CC1 | inactive | inactive | inactive | inactive |  |  |  | 
54 | CCO[Si](CCC#N)(OCC)OCC | inactive | inactive | inactive | inactive |  |  |  | 
55 | Cc1noc(NS(=O)(=O)c2ccc(N)cc2)c1C | inactive | inactive | inactive | inactive |  |  |  | 
56 | CCCOCC(C)O (stereo not given) | inactive | inactive | inactive | inactive |  |  |  | 
57 | Oc1c(I)cc(Cl)c2cccnc12 | inactive | inactive | inactive | inactive |  |  |  | 
58 | O=C(Cl)c1ccc([N+](=O)[O-])cc1 | inactive | inactive | inactive | inactive |  |  |  | 
59 | CCCCC(CC)COC(=O)CCCCCCCC(=O)OCC(CC)CCCC (stereo not given) | inactive | inactive | inactive | inactive |  |  |  | 
60 | CCCCCCCCCCCSCC(=O)O | inactive | inactive | inactive | inactive |  |  |  | 
